Only some compounds are listed: those with a hit (about 3% of all), similar ones and a draw of the others.
S16 viability = cytotoxicity in S16 Pmp22-F2sN Schwann cells. 43,000 compounds, 0.48% hits. AID 1508642. S16 Pmp22-F2sN Schwann cells viability, CellTiter-Glo, 24 h. Potency, µM (highest dose often 57.5 µM), most hits filed as cytotoxic; further: nearly all actives have a fitted effect of over 65% in size
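Seed 500-1,000 S16 Pmp22-F2sN cells per well in phenol-red-free DMEM with 10% heat-inactivated FBS; pin-add 23 nL compound; incubate 24 h at 37C; add CellTiter-Glo, wait 15 min protected from light; read luminescence.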
p53null 32C tox = p53 null cell cytotoxicity, permissive temperature; H1299-neo p53 null cells, ATP luminescence, 24 h, 32C; Potency, µM (highest dose often 46.1 µM), actives largely listed as cytotoxic; 55,000 compounds, 0.62% hits; AID 903; further: nearly all actives have a fitted effect of over 55% in size
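Cells lacking p53 (H1299-neo) are plated at 600 per well and allowed to settle overnight at 37C. Test compounds (up to 46 uM) are added and held 24 hours at 32C, then ATP is quantified by luminescence.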
GALC G270D up = enhancers of human galactocerebrosidase G270D mutant activity in cells. P54803. 145M-Twi-hGALC-G270D cells (Twitcher mouse brain line with human GALC G270D), HMU-beta-Gal fluorescence, 48 h. Potency, µM (series often up to 57.5 µM), actives largely listed as activators. 45,000 compounds, 0.1% hits; further: nearly all actives have a fitted effect of over 65% in size
Target sequence (P54803 whole entry G286D): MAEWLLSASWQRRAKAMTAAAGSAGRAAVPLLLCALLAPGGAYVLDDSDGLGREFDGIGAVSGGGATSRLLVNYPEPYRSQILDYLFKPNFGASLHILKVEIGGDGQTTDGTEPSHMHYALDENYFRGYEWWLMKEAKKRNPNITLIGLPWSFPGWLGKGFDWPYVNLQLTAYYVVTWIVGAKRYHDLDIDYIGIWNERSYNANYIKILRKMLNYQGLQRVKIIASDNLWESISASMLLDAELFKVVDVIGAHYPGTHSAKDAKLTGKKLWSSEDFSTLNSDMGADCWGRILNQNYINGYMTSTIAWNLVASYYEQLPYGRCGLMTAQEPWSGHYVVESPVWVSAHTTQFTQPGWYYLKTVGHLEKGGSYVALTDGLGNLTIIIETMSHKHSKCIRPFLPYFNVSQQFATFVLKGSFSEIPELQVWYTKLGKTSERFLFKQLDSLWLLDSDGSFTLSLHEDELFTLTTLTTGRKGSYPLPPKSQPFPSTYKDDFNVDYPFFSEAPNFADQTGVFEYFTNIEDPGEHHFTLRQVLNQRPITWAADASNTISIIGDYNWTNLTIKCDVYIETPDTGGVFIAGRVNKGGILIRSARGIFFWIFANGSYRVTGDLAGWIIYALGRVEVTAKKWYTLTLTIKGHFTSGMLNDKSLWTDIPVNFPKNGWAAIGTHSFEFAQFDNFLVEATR
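Live 145M-Twi cells (Twitcher mouse brain-derived, GALC-null) stably expressing human GALC-G270D, with a wild-type GALC line, were compound-treated. Residual GALC activity was then read as fluorescence from 0.1 mM final HMU-β-gal at pH 5.2; higher signal means activation.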
pS6 MEF inh = inhibitors of mTORC1 signaling in Tsc2-/- p53-/- MEF cells. Tsc2-/- p53-/- MEF, phospho-rpS6 immunofluorescence/PI, 24 h. Potency, µM (series often up to 38.3 µM), usual class: inhibitors. 44,000 compounds, 0.78% hits. AID 493208; further: nearly all actives have a fitted effect of over 50% in size
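Cell-based qHTS: Tsc2-/- p53-/- MEF, 24 h cpd, 37 °C; fix/perm, anti-phospho-S6 Alexa-488 + PI; Acumen 488 nm scan; pS6/PI ratio, % positive cells; rapamycin 7.5 nM = inhibition ref; PI count = viability.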
p53null 39C kill = p53 null cell cytotoxicity, nonpermissive temperature | Potency, µM (highest dose often 46.1 µM), actives largely listed as cytotoxic | AID 904 | H1299 p53-null (neo) cells, 39C, ATPlite viability, 24 h | 55,000 compounds, 0.97% hits; further: nearly all actives have a fitted effect of over 50% in size
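Cells seeded at 600/well, 37C overnight. Compound added (up to 46 uM), plates shifted to 39C for 24 hr. ATPlite added, luminescence read after 20 min at room temperature.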
PMP22 txn = PMP22 gene transcription modulation; Potency, µM (highest dose often 57.5 µM), hits mostly inhibitors; 43,000 compounds, 2% hits; S16 Pmp22-F2sN Schwann cells (luciferase reporters placed in the Pmp22 gene), FLuc/NLuc coincidence luminescence, 24 h; active means clear falling dose curves in both reporters; inconclusive means both reporters move, but less clearly or upward; inactive means either reporter flat; the % is the NLuc reporter signal
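Luminescent read-out of sequential FLuc and NLuc signals from a reporter embedded in the Pmp22 3' UTR of S16 Schwann cells, taken after 24 h compound exposure at 37C; compounds reducing both signals score as inhibitors of expression.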
Each line names hits and unclear results; the compound was inactive in the other large screens. Unless noted, the call rests on the fitted dose curve; in most records, active means well fitted curve in the direction sought with a large enough effect; inconclusive means small, poorly fitted or top-dose-only effect, or another doubt; inactive means no such curve, though single readings can be large; an effect the other way counts as inactive or inconclusive.

CC(/C=N/Nc1nc2ccccc2[nH]1)=C\c1ccccc1	p53null 32C tox 7.94µM, p53null 39C kill inconclusive (no result: S16 viability, GALC G270D up, pS6 MEF inh, PMP22 txn)
COc1ccc(S(=O)(=O)Nc2ccc3oc4c(c3c2)CCCC4)cc1	pS6 MEF inh inconclusive, p53null 39C kill 22µM
Cc1ccc(O)c(C(CC(=O)NCC2(c3ccccc3)CCCC2)c2ccccc2)c1 (stereo not drawn)	S16 viability inconclusive, p53null 32C tox inconclusive, pS6 MEF inh 18µM, p53null 39C kill inconclusive, PMP22 txn inconclusive
CCCCNC(=O)c1c(C)oc2ncn(CC(C)C)c(=O)c12	S16 viability inconclusive, PMP22 txn 11µM
Cc1cccc(C(=O)OCc2cc(=O)n3nc(-c4cccs4)sc3n2)c1	S16 viability inconclusive
CCOc1ccc(NC(=O)Cn2c(=O)n(-c3cccc(OC)c3)c(=O)c3c4c(sc32)CCCC4)cc1	none
Cc1ccc(NC(=O)CCc2c(C)nn(-c3ccc(N4CCCCC4)nn3)c2C)cc1F	p53null 32C tox inconclusive, p53null 39C kill 7.94µM (no result: S16 viability, GALC G270D up, PMP22 txn)
CCOc1ccc(CCNC(=O)c2ccc(-n3c(C)cc4c3CCC(C)C4)cc2)cc1OCC (stereo not drawn)	PMP22 txn inconclusive
COc1ccccc1CNC(=O)C(=O)NCC(c1cccnc1)N1CCN(c2ccc(F)cc2)CC1 (stereo not drawn)	S16 viability inconclusive, pS6 MEF inh inconclusive, p53null 39C kill inconclusive, PMP22 txn inconclusive
CC1CCN(S(=O)(=O)c2ccc3nc(Nc4cccc(C(F)(F)F)c4)ccc3c2)CC1	S16 viability inconclusive, pS6 MEF inh inconclusive, p53null 39C kill 11.2µM, PMP22 txn inconclusive
O=C(/C=C/c1cn(CC(O)CN2CCCCCC2)c2ccccc12)c1ccc(Br)cc1 (stereo not drawn)	pS6 MEF inh inconclusive, p53null 39C kill 15.8µM, PMP22 txn inconclusive
CNc1cc([N+](=O)[O-])ccc1N/C=C/C(=O)c1cccs1	none (no result: S16 viability, GALC G270D up, pS6 MEF inh, PMP22 txn)
CCOC(=O)c1oc2c(c1C)-c1nn(Cc3ccccc3Cl)cc1CC2	none
COc1ccc2oc(=Nc3ccccc3)c(-c3nc4ccccc4[nH]3)cc2c1	p53null 32C tox 11.2µM (no result: S16 viability, GALC G270D up, pS6 MEF inh, p53null 39C kill, PMP22 txn)
CCCCN(C)CC(O)Cn1cc(/C=C/C(=O)c2ccc(Br)cc2)c2ccccc21 (stereo not drawn)	S16 viability inconclusive, p53null 32C tox inconclusive, GALC G270D up inconclusive, pS6 MEF inh inconclusive, p53null 39C kill 12.6µM, PMP22 txn inconclusive
Fc1ccc(-n2ncc3c(N4CCCCCC4)ncnc32)cc1	p53null 32C tox inconclusive, p53null 39C kill 14µM
CCCCN1C(=O)C(O)(CC(=O)c2ccc(CC)cc2)c2cc(Br)ccc21 (stereo not drawn)	S16 viability inconclusive, pS6 MEF inh 16µM, p53null 39C kill inconclusive, PMP22 txn inconclusive
CC(C)c1ccc(OCC(=O)Nc2ccc(S(=O)(=O)Nc3ncccn3)cc2)cc1	none
CC(C)Cn1c(/C=C/c2ccccc2)nc2ccccc21	none (no result: S16 viability, p53null 32C tox, GALC G270D up, pS6 MEF inh, PMP22 txn)
CCc1ccc(C(=O)c2cn(CC(=O)Nc3ccc4c(c3)OCO4)c3ccc(OC)cc3c2=O)cc1	none
Cn1cc(C(=O)NCc2ccccc2)c(=O)c2cc(S(=O)(=O)N3CCOCC3)ccc21	none
CCCCCCn1c(/C=C/c2ccccc2)nc2ccccc21	p53null 39C kill 13µM
Cc1ccc(NS(=O)(=O)c2cc(-c3cc(C)no3)ccc2C)c(Cl)c1	p53null 39C kill inconclusive, PMP22 txn inconclusive
COc1cccc(-c2n[nH]c3c2C(c2ccccn2)N(C)C3=O)c1 (stereo not drawn)	none
O=C(CSC1=Nc2ccccc2C2=NC(Cc3ccccc3)C(=O)N12)Nc1ccccc1 (stereo not drawn)	S16 viability inconclusive
Cc1ccc(-c2cn3ccc(C)cc3n2)cc1	p53null 32C tox 0.63µM, p53null 39C kill 0.79µM, PMP22 txn inconclusive
CC(C)(C)OC(=O)N1CCC(c2c(C(=O)NCCN3CCC(Cc4ccccc4)CC3)cnn2-c2ccc(F)cc2)CC1	S16 viability inconclusive, p53null 32C tox inconclusive, pS6 MEF inh inconclusive, p53null 39C kill 25.1µM, PMP22 txn inconclusive
CCCN1C(=O)C(O)(CC(=O)c2ccc(CC)cc2)c2ccccc21 (stereo not drawn)	pS6 MEF inh 15µM
COc1ccc(NC(=O)c2nnn(CC(=O)Nc3ccc(C)c(C)c3)c2N)cc1OC	none
Cc1ccc(-n2ncc3c(N4CCCCCC4)ncnc32)cc1	p53null 32C tox 3.2µM, PMP22 txn inconclusive
Cc1cccc(-c2nc3cc(NC(=O)Cc4ccc(Cl)cc4)ccc3o2)c1	pS6 MEF inh inconclusive, PMP22 txn inconclusive
Cc1ccc(CNS(=O)(=O)c2cc(C(=O)Nc3cccc(C(F)(F)F)c3)ccc2F)cc1	pS6 MEF inh inconclusive, p53null 39C kill inconclusive
O=C(Nc1ccc(F)c(F)c1)C1CCCN1S(=O)(=O)c1cccc2nsnc12 (stereo not drawn)	none
CCc1ccc(C2=CC(c3cccc(OC)c3OC)n3c(nc4ccccc43)N2)cc1 (stereo not drawn)	S16 viability inconclusive, p53null 32C tox 14µM, p53null 39C kill inconclusive, PMP22 txn inconclusive
Cc1cccc(Cn2nnc3c(=O)[nH]c(C4CCCN(C(=O)c5ccc(C(C)(C)C)cc5)C4)nc32)c1 (stereo not drawn)	S16 viability inconclusive, p53null 32C tox inconclusive, p53null 39C kill 20µM
CC(C)c1ccc(C(=O)CC2(O)C(=O)N(CCc3ccccc3)c3ccc(Cl)cc32)cc1 (stereo not drawn)	p53null 39C kill 13µM, PMP22 txn inconclusive
Cc1cc(N2CCCCC2)nc2ccc(NC(=O)/C=C/c3ccccc3Cl)cc12	S16 viability inconclusive, PMP22 txn inconclusive
c1ccc(Nc2nc(N3CCNCC3)nc(N3CCOCC3)n2)cc1	none (no result: S16 viability, GALC G270D up, pS6 MEF inh, PMP22 txn)
COc1cc2c(=O)c(C(=O)c3ccc(C)c(C)c3)cn(Cc3ccccc3)c2cc1OC	PMP22 txn inconclusive
Fc1ccc(Nc2c(-c3ccccn3)nc3ccc(Cl)cn23)cc1	p53null 39C kill inconclusive
O=C(/C=C/Nc1ccccc1C(=O)O)c1cccs1	p53null 32C tox 35µM (no result: S16 viability, GALC G270D up, pS6 MEF inh, p53null 39C kill, PMP22 txn)
Cc1cc(C)cc(NC(=O)CN(C)S(=O)(=O)c2ccc3[nH]c4c(c3c2)CCCC4)c1	PMP22 txn inconclusive

Screening results (PubChem)
